These results are taken from PubChem BioAssay AID504832 (National Center for Advancing Translational Sciences (NCATS), 2011).

About 18,000 (5.8%) of roughly 310,000 compounds were called active. About 22% were inconclusive and are not listed. What follows is part of a selection rich in actives, with near analogues and random picks from the rest. Where a call stands in place of a potency, no number is given. Unmarked numbers belong to inactive results. Calls come from the whole dose curve; as a rule, active = well fitted inhibition curve with a large enough effect; inconclusive = small, poorly fitted or top-dose-only effect, or another doubt; inactive = no such curve, though single readings can be large or run the other way.
Potency is the fitted concentration of half-maximal effect.

This test in a line: Primary qHTS for delayed death inhibitors of the malarial parasite plastid, 48 hour incubation. As to conditions: P. falciparum luciferase growth in erythrocytes; series mostly up to 28.7 µM. From the text: The goal of this screen is to discover new antimalarial compounds that act by inhibiting the development of the apicoplast in the malarial parasite Plasmodium falciparum. The biochemical processes that make this organelle essential for erythrocytic stage parasites are not well understood. However, antibiotics such as azithromycin and tetracycline, which target the apicoplast translational machinery, have a potent antimalarial effect.
We have developed a cell-based assay that measures parasite growth based on the expression of an integrated copy of a firefly luciferase reporter. To detect small molecules that cause this "delayed death" phenotype, erythrocytes infected with the luciferase-expressing parasites were incubated with compounds for either one or two generations, corresponding to 48 and 96 hours, respectively. Compounds that inhibit parasite growth in the second generation, but not the first, should be enriched in antimalarials that target the apicoplast. Growth inhibition is detected by a decrease in luciferase activity.
Assay Provider: David Fidock and Eric Ekland, Columbia University
Keywords: NIH Roadmap, MLPCN, MLI, MLSMR, qHTS, NCGC, qHTS, malaria, luciferase, viability
Four microliters of culture medium (RPMI 1640 with 0.5% w/v Albumax (GIBCO), 24 mM sodium bicarbonate and 10 ug/mL gentamycin) were dispensed by a Multi-drop Combi into white solid 1536-well plates (Grenier) and 23 nL compound was added by a pin tool. Four microliters of infected erythrocytes (2% hematocrit, 0.1% parasitemia final concentration) in culture medium were dispensed and the plates incubated for 48 hours at 37 C in 5% CO2. Two microliters of luciferase detection reagent was added and luminescence was detected by a ViewLux (PerkinElmer) reader.
Background: qHTS replaces the single test concentration by a dilution series.
As to `Cc1cccc(Cn2c(N3CCN(c4ccccc4)CC3)nc3c2c(=O)n(C)c(=O)n3C)c1`, the Potency result is “inactive”.

Regarding `COC(=O)Cc1ccc(Oc2ncc(C(F)(F)F)cc2Cl)cc1`, the Potency result is “inactive”.

For the compound `COc1ccc(OC)c(NC(=O)c2cccc(S(=O)(=O)N3CCN(C(C)=O)CC3)c2)c1`, the Potency result was “inactive”.

Regarding `c1ccc(C2CCC(N3CCC(N4CCCCC4)CC3)CC2)cc1` (stereo not given), the Potency was 10.4 µM (active).

Take `C=CCn1cc(C(=O)NCc2ccc(Cl)cc2)c(=O)c2cc(S(=O)(=O)N(CC)CC)ccc21`: the Potency was 11.7 µM (active).

For the compound `CCN1CCN(Cc2c(O)ccc3c(=O)c(-c4ccc(OC)c(OC)c4)c(C(F)(F)F)oc23)CC1`, the Potency is 7.38 µM (active).

With `O=C(NCc1cccnc1)c1cn(-c2ccccc2)nc1-c1cccs1`, the Potency entry is “inactive”.

With `CC1=NN(Cc2ccccc2)C(=O)/C1=C/c1ccc(N(C)C)cc1`, the Potency result was “inactive”.

Consider `NS(=O)(=O)c1ccc(CNC(=O)c2cccc(S(=O)(=O)N3CCc4ccccc43)c2)cc1`, for which the Potency is 14.7 µM (active).

In the case of `COc1cccc(CNC(=O)c2cccnc2Sc2ccc(Cl)cc2)c1`, the Potency result is “inactive”.

Consider `S=C(c1ccccc1)N1CCCC1`, for which the Potency entry is “inactive”.

For `CCn1c(=S)sc2c(=O)n(CC(=O)Nc3ccc(OC)cc3)c(C)nc21`, the Potency result was “inactive”.

For the compound `CCOc1ccc(OCCSc2nc3ccccc3n2CC(=O)O)cc1`, the Potency entry is “inactive”.

For the compound `O=C(CN(C(=O)c1csnn1)c1ccc(Br)cc1)NC1CCCC1`, the Potency result was “inactive”.

For the compound `CCOc1ccc(CN(Cc2ccco2)C(c2cccs2)c2nnnn2C(C)(C)C)cc1` (stereo not given), the Potency is 3.29 µM (active).

On to `COCC(=O)Nc1c(C(=O)N2CCCC2)oc2ccccc12`, for which the Potency entry is “inactive”.

Turning to `Cc1c(C(C)(C)O)[nH]c2ccc(C#N)cc12`, the Potency entry is “inactive”.

For the compound `Cc1ccc(NS(=O)(=O)c2ccc(-c3coc(C)n3)cc2)c(C)c1`, the Potency entry was “inactive”.

Take `COc1cccc(NS(=O)(=O)c2ccc(-c3coc(C)n3)cc2)c1`: the Potency entry is “inactive”.

Consider `Cc1cccc([C@@H]2[C@@H]3C(=O)N(C)C(=O)[C@@H]3[C@@H]3C(=O)Nc4ccccc4C(=O)N23)c1`, for which the Potency result was “inactive”.

`Cc1ccc(N(CC(=O)NC2CCCCC2)C(=O)CCCC(=O)Nc2ccccn2)c(C)c1`: the Potency result was “inactive”.

As for `Cc1cc(NC(=O)COc2ccc(Cl)cc2Cl)n(CCC#N)n1`, the Potency result is “inactive”.

With `COc1ccc(C)cc1NC(=O)NCc1ccccn1`, the activity change, negative = inhibition is -13% [at 5.75 µM].

Regarding `NS(=O)(=O)c1ccc(CCNC(=O)CN2C(=O)c3ccccc3S2(=O)=O)cc1`, the Potency result is “inactive”.

`COC(=O)c1ccc(OC(=O)c2cnccn2)cc1`: the Potency result is “inactive”.

`Cc1ccccc1N(C(=O)CNC(=O)c1cccs1)C(C(=O)NC1CCCC1)c1ccncc1` (stereo not given): the Potency result was “inactive”.

As to `COc1ccc(C2CC(c3ccc([N+](=O)[O-])cc3)=NN2C(C)=O)cc1` (stereo not given), the Potency result was “inactive”.

`CCn1c(SCC(=O)Nc2ccc3c(c2)OCCO3)nc2c(c1=O)SC(C)C2` (stereo not given): the Potency result was “inactive”.

Turning to `CC(=O)c1cccc(NC(=S)N2CCN(S(C)(=O)=O)CC2)c1`, the Potency entry was “inactive”.

`O=C(CCNS(=O)(=O)c1ccc(Br)cc1)NCC1CCCO1` (stereo not given): the Potency result was “inactive”.

Consider `O=C(Nc1cccc(C(F)(F)F)c1)c1ccc(N2CCNCC2)c([N+](=O)[O-])c1`, for which the Potency is 2.62 µM (active).

Turning to `Nc1ccccc1Sc1ccc(C(F)(F)F)cc1[N+](=O)[O-]`, the Potency entry is “inactive”.

For the compound `COC(=O)c1cc(NC(=O)c2ccco2)ccc1N1CCOCC1`, the Potency result was “inactive”.

With `CCCC(c1nnnn1C(C)(C)C)N1CCN(Cc2ccccc2)CC1` (stereo not given), the Potency result is “inactive”.

Regarding `CCCCCCSc1ccc([C@@H]2[C@@H]3C(=O)N(CC)C(=O)[C@@H]3[C@]3(C(=O)OC)CCCCN23)cc1OC`, the Potency is 1.85 µM (active).

`CCN(CC(=O)NCC(=O)Nc1cccc(C)c1C)Cc1ccccc1`: the Potency result is “inactive”.

Consider `O=C(c1cccc(C(=O)N2CCN(c3ccc(F)cc3)CC2)c1)N1CCN(c2ccc(F)cc2)CC1`, for which the Potency is 13.1 µM (active).

In the case of `COc1cccc(C(=O)Nc2nnc(S(=O)(=O)N3CCOCC3)s2)c1`, the Potency entry was “inactive”.

As for `CC(C)Oc1ccc(C(=O)NCC(=O)Nc2ccc3c(c2)CCC3)cc1`, the Potency entry was “inactive”.

Turning to `O=c1c(-c2ccc3c(c2)OCCO3)c(C(F)(F)F)oc2cc(O)cc(O)c12`, the Potency result is “inactive”.

`COc1cc(C(C(=O)NC2CCCC2)N(C(=O)c2ccco2)c2ccccc2C(C)=O)cc(OC)c1OC` (stereo not given): the Potency result was “inactive”.

In the case of `O=C(Nc1ccc(NC(=O)c2cccs2)cn1)c1ccco1`, the Potency result was “inactive”.

As to `COc1ccc(Nc2nnc(C)c3ccccc23)cc1`, the Potency result was “inactive”.

For `CCN(CC)CCCNC(=O)c1c(O)c2cc(F)cc3c2n(c1=O)C(C)CC3` (stereo not given), the Potency entry was “inactive”.

With `O=C(c1cc2cc(F)ccc2[nH]1)N1CCN(c2ccc(F)cc2)CC1`, the Potency result is “inactive”.

Turning to `CN(c1ccc(O)cc1)c1nc(-c2cccnc2)cs1`, the Potency result is “inactive”.

Turning to `CC(C)C(NS(=O)(=O)c1cccs1)C(=O)Nc1nc(C(C)(C)C)cs1` (stereo not given), the Potency is 11.7 µM (active).

Take `COc1ccc(C(=O)N2CCN(c3ncccn3)CC2)cc1S(=O)(=O)N1CCOCC1`: the Potency entry was “inactive”.

Consider `COc1ccc(S(=O)(=O)NCC(=O)NC2CC2)cc1OC`, for which the Potency entry is “inactive”.

For the compound `O=c1c2ccccc2oc2nc(C3CCCCC3)n(Cc3ccco3)c(=O)c12`, the Potency was 13.1 µM (active).
